Compound activity from PubChem.
KB-V1 cytotox: qHTS assay for MDR1-selective chemotherapeutics: Primary screen using the drug-selected MDR subline cells KB-V1; KB-V1 MDR cells viability, CellTiter-Glo, 72 h; Potency, µM (series often up to 46.1 µM), hits mostly cytotoxic; hit rate 3.4% among 400,000; AID 1347076, 2019; note: nearly all actives have a fitted effect of over 60% in size
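In this primary screen, KB-V1 cells overexpressing P-gp are incubated with library compounds (lowest to highest concentration) for 72 h at 37 degrees C before a luminescent ATP viability read.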
KB-3-1 tox: qHTS assay for MDR1-selective chemotherapeutics: Primary screen using the parental adenocarcinoma cell KB-3-1; Potency, µM (series often up to 46.1 µM), actives largely listed as cytotoxic; KB-3-1 viability, CellTiter-Glo ATP luminescence, 72 h; hit rate 1.4% among 400,000; AID 1347075, 2019; note: nearly all actives have a fitted effect of over 60% in size
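Parental KB-3-1 viability, qHTS format: 72 h compound exposure, 37 °C; CellTiter-Glo; media-only wells and DMSO plates as controls; concentration-effect fits on corrected data.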
HT1080-NT tox: qHTS for induction of synthetic lethality in tumor cells producing 2HG: qHTS for the HT-1080-NT fibrosarcoma cell line. HT-1080-NT fibrosarcoma viability, CellTiter-Glo ATP luminescence, 48 h. Potency, µM (series often up to 46.1 µM), without a hit: at the top dose activity, negative = less viability, usual class: cytotoxic. hit rate 1.6% among 360,000. AID 686970, 2013;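 note: NT is the 2HG producing partner of a matched IDH1 knockdown line; 0% = DMSO-treated cells and -100% = media-only wells without cells; nearly all actives have a fitted effect of over 55% in size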
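Toxicity toward the 2HG-producing NT line was scored as %Activity, normalised to DMSO and no-cell wells, from CellTiter-Glo luminescence after 48 hours' treatment.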
HT1080 IDH1KD tx: qHTS for induction of synthetic lethality in tumor cells producing 2HG: qHTS for the HT-1080-IDH1KD cell line | HT-1080 IDH1 knockdown viability, ATP luminescence, 48 h | Potency, µM (top dose mostly 46.1 µM), without a hit: at the highest dose activity, negative = toxicity, actives largely listed as cytotoxic | hit rate 2% among 360,000 | AID 686971, 2013;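 note: 0% = DMSO wells and -100% = cell-free medium wells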
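Assay cells: HT-1080 with IDH1 knockdown, 750 per well, RPMI/5% FBS. Exposure: 48 h at 37 °C following 2 h pre-incubation. Read: CellTiter-Glo luminescence; fitted concentration-response, curve class assigned.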
TDP1 cell noCPT: qHTS for Inhibitors of human tyrosyl-DNA phosphodiesterase 1 (TDP1): qHTS in cells in absence of CPT; DT40 Tdp1-/- hTDP1 cells, no CPT, ATP luminescence, 48 h; Potency, µM (doses to about 46.2 µM), for inactives: at the highest dose activity change, negative = growth inhibition, hits mostly inhibitors; hit rate 15% among 420,000; AID 686978, 2013; note: nearly all actives have a fitted effect of over 55% in size
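A cellular qHTS used chicken DT40 cells lacking endogenous Tdp1 but carrying stably transfected human TDP1. Compounds were applied without camptothecin, and cell growth kinetics were judged by ATP-dependent luminescence after ≥48 hr.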
DT40 TDP1 CPT: qHTS for Inhibitors of human tyrosyl-DNA phosphodiesterase 1 (TDP1): qHTS in cells in presence of CPT | Potency, µM (top dose mostly 46.2 µM), without a hit: at the highest dose activity change, negative = growth inhibition, hits mostly inhibitors | chicken DT40 Tdp1-/-;hTDP1 cells + 20 nM CPT, ATP luminescence, 48 h | hit rate 12% among 420,000; note: nearly all actives have a fitted effect of over 55% in size
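Cell growth measured by CellTiter-Glo luminescence after a minimum 48 h, 37 C compound exposure with 20 nM CPT in Tdp1-knockout DT40 cells stably expressing hTDP1, seeded 400/well; qHTS titration format.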
The depositor's hits bear a star; i = inactive; ? = inconclusive; . = no result given; [ ] = dose if it differs, or a comment. Most compounds without a hit are left out; they make up all but 19% or so of the library. Calls come from the whole dose curve; as a rule, active = well fitted curve in the direction sought with a large enough effect; inconclusive = small, poorly fitted or top-dose-only effect, or another doubt; inactive = no such curve, though single readings can be large; an effect the other way counts as inactive or inconclusive. Unless noted, % is set by controls: 0 for no effect and ±100 for the full control effect; potency is the fitted concentration of half-maximal effect.

SMILES | KB-V1 cytotox | KB-3-1 tox | HT1080-NT tox | HT1080 IDH1KD tx | TDP1 cell noCPT | DT40 TDP1 CPT
CC(=O)Nc1ccc2c(c1)N(C(=O)CN(C)C)c1ccccc1CC2 | i | i | 8% | 25% | -8% | -8%
Cc1sc(NC(=O)CN(Cc2ccccc2)C(=O)C(C)C)c(C(N)=O)c1C | ? | i | 9% | 5% | 1.2µM* | 1.8µM*
Cc1nnc(NC(=O)CN2CCN(Cc3ccc(F)cc3Cl)CC2)s1 | i | i | -6% | -2% | -1% | -22%
O=C(CSc1ccccc1)Nc1ccc2sccc2c1 | i | i | 7% | 14% | -23% | 2%
N#CC1=C2SCN(c3ccccc3)CN2C(=O)CC1c1cccs1 (centres undefined) | i | i | 6% | 3% | -17% | -5%
c1cncc(OC2CCN(Cc3ccc4c(c3)CN(Cc3ccc5c(c3)OCCO5)CCO4)CC2)c1 | . | . | . | . | 16µM* | ?
COCCn1cc(C(=O)c2cc(Br)ccc2O)cc(C#N)c1=O | ? | ? | -2% | -9% | ? | ?
C[C@@]12CC(=O)C3=C(CCCC3=O)N1CCc1ccccc12 | . | . | . | . | -2%[9.04 µM] | -4%[9.04 µM]
COc1cc(/C=C/C(C)=NNc2ccccc2)ccc1O | i | i | ? | ? | 4.1µM* | 3.7µM*
COc1ccc(-n2c(/C=C3\C(=O)N(C)c4ccccc43)nc3ccccc3c2=O)cc1 | i | i | -4% | -1% | ? | -1%
COc1ccc(CNC(=O)[C@H](C)[C@@H]2C[C@@]2(C)[C@@H](NC(=O)OCc2ccccc2)c2ccccc2)cc1OC | ? | i | 6% | 0% | 12µM* | 15µM*
CCCNCC1C(Oc2ccc(Cl)cc2Cl)C(=O)N1c1cccc(C)c1C (centres undefined) | ? | i | ? | ? | 18µM* | ?
O=C1CCCC2=C1C(c1ccc(OS(=O)(=O)c3ccc(Cl)cc3)cc1)C1=C(CCCC1=O)O2 | 4.6µM* | ? | 6% | 12% | ? | ?
COc1cccc(C(C)NC(=O)Nc2cc(Cl)ccc2OC)c1 (centres undefined) | i | i | ? | ? | ? | 0%
CCN(CC)S(=O)(=O)c1ccc(/C=C/C(=O)Nc2ccc(F)cc2F)cc1 | i | ? | -3% | -20% | 13µM* | ?
O=C(/C=C/c1ccc(O)cc1)c1ccccc1O | . | . | . | . | 15µM* | 26µM*
CCOC1=C2CN(S(=O)(=O)c3ccc(C)cc3)C(c3cccc(Cl)c3)CC2NC(c2ccccc2)C1 (centres undefined) | ? | ? | 0% | 0% | ? | 18µM*
CC(=O)c1c(N2CCN(CCO)CC2)nc(=S)n(-c2ccccc2)c1C | i | i | 1% | 5% | 14% | -3%
O=C(CNC(=O)c1ccco1)N=Nc1c(O)n(CCc2ccccc2)c2ccccc12 | 3.7µM* | 1.3µM* | 4.1µM* | 1.8µM* | 3.7µM* | 5.2µM*
COc1cccc(Nc2nc(C(N)COCc3ccccc3)cs2)n1 (centres undefined) | i | i | 18µM* | ? | ? | ?
C/C(=N\NC(=O)c1ccc(C)cc1C)c1ccc2c(c1)Nc1ccccc1S2 | ? | i | -24% | ? | 16µM* | ?
COCCNc1nc(NCCCN2CCCC2=O)c2sc(-c3ccccc3)cc2n1 | i | i | ? | ? | ? | ?
CCCCCCP(=O)(O)c1ccccc1 | i | i | 17% | 12% | 4% | 17%
CC(C(=O)OCC(=O)c1cccc([N+](=O)[O-])c1)N1C(=O)C2C3C=CC(C3)C2C1=O (centres undefined) | i | i | 2% | 3% | -19% | -13%
O=c1c(-c2ccccc2)nc2cnc(Oc3cccc(Cl)c3)nc2n1C[C@H]1CCCO1 | . | . | . | . | -30% | -13%
SMILES | KB-V1 cytotox | KB-3-1 tox | HT1080-NT tox | HT1080 IDH1KD tx | TDP1 cell noCPT | DT40 TDP1 CPT
CCOc1ccc2nc(NC(=O)c3nc(SCc4ccccc4C)ncc3Cl)sc2c1 | i | i | . | . | 2.9µM* | 13µM*
O=C(O)CCCCCCCCCCP(=O)(c1ccccc1)c1ccccc1 | i | i | 7% | 2% | 6% | 5%
COc1ccc(Nc2ncnc3c2oc2ccccc23)cc1 | i | i | -10% | -10% | -24% | -14%
CCOc1ccc(CCNC(=O)c2sc3ncccc3c2-n2cccc2)cc1OCC | ? | i | . | . | ? | 26µM*
Cc1cc2c(c(-c3nc4ccccc4s3)c1)OC(CNC(=O)c1occc1C)C2 (centres undefined) | . | . | . | . | ? | 19%[9.04 µM]
CCOC(=O)C1CCN(CC(=O)Nc2cc(C)c3c(=O)oc4ccccc4c3n2)CC1 | i | i | . | . | -28% | -2%
C[C@H]1CN([C@@H](C)CO)C(=O)c2cccc(NC(=O)c3cnccn3)c2O[C@@H]1CN(C)S(=O)(=O)c1ccc(F)cc1 | i | i | -2% | -3% | ? | 11%
CCCC1NC(=O)c2cccnc2-n2c1nc1ccc(Br)cc1c2=O (centres undefined) | i | i | 13% | 10% | ? | -8%
CCc1cc(C(c2cccc(OC)c2)N2CCOCC2)c(NC(=O)c2ccccc2)s1 (centres undefined) | i | i | -27% | ? | 15µM* | ?
COc1nc(SCC(=O)Nc2ccccc2Cl)nc(N(C)C)n1 | i | i | -2% | -14% | -20% | ?
CC(C)CC(=O)N1CCC(O)(CS(=O)(=O)Cc2ccc(Cl)cc2)CC1 | i | i | -7% | -6% | -1% | -29%
O=C(NCc1ccc(F)cc1)C1CCCN1S(=O)(=O)c1ccccc1C(F)(F)F (centres undefined) | i | i | -2% | -2% | ? | 13µM*
CCc1ccc(NCc2cc3cc4c(cc3n(CC(=O)Nc3ccc(Cl)cc3)c2=O)OCO4)cc1 | i | ? | . | . | . | .
